HT1080 IDH1KD tx – kills HT-1080 cells with IDH1 knockdown; Potency, µM (doses to about 46.1 µM), actives largely listed as cytotoxic; 360,000 tested, 2% active; AID 686971; HT-1080 IDH1 knockdown viability, ATP luminescence, 48 h
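HT-1080-IDH1KD cells (IDH1 knocked down), 750/well in RPMI with 5% FBS, treated with compound 48 h at 37 degrees C. Viability by CellTiter-Glo luminescence, normalised to DMSO and no-cell wells; concentration-response curves classed.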
IL1B secr inh – inhibitors of inflammasome signaling (IL-1 beta secretion). THP-1 LPS/ATP IL-1B secretion, AlphaLISA, 16 h; hits give low values. activity change, % at 57.5 µM. 360,000 tested, 4.7% active. AID 743279; in the data active = activity change below about -50%; inconclusive = mostly about -30% to -49%
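THP-1 cells pretreated 1 hr with compounds (up to 57.5 uM final), then stimulated with LPS (250 ng/mL final) plus ATP (1.25 mM final); secreted IL-1B measured by AlphaLISA after 16 hr, decreased signal indicating inhibition.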
DT40 TDP1 CPT – DT40-hTDP1 cell growth loss with CPT; chicken DT40 Tdp1-/-;hTDP1 cells + 20 nM CPT, ATP luminescence, 48 h; Potency, µM (highest dose often 46.2 µM), actives largely listed as inhibitors; 420,000 tested, 12% active; AID 686979; also: nearly all actives have a fitted effect of over 55% in size
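Chicken DT40 Tdp1-/- cells complemented with human TDP1, 400 cells/well, exposed to compounds plus 20 nM camptothecin for at least 48 h at 37 C; viability read as ATP content by CellTiter-Glo luminescence.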
TDP1 cell noCPT – qHTS for Inhibitors of human tyrosyl-DNA phosphodiesterase 1 (TDP1): qHTS in cells in absence of CPT. DT40 Tdp1-/- hTDP1 cells, no CPT, ATP luminescence, 48 h. Potency, µM (highest dose often 46.2 µM), actives largely listed as inhibitors. 420,000 tested, 15% active. AID 686978, 2013; also: nearly all actives have a fitted effect of over 55% in size
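Growth kinetics read by CellTiter-Glo luminescence after ≥48 hr at 37 °C. Cells: DT40 Tdp1-/- stably carrying human TDP1, 400 per well, compound exposure in the absence of CPT (DMSO vehicle).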
12-LOX inh – blocks human arachidonate 12S-lipoxygenase; P18054; purified 12hLO, xylenol orange hydroperoxide absorbance; Potency, µM (titrated, usually from 108 µM), usual class: inhibitors; 580,000 tested, 1.1% active; AID 1671190
Target sequence (P18054 whole entry, looked up): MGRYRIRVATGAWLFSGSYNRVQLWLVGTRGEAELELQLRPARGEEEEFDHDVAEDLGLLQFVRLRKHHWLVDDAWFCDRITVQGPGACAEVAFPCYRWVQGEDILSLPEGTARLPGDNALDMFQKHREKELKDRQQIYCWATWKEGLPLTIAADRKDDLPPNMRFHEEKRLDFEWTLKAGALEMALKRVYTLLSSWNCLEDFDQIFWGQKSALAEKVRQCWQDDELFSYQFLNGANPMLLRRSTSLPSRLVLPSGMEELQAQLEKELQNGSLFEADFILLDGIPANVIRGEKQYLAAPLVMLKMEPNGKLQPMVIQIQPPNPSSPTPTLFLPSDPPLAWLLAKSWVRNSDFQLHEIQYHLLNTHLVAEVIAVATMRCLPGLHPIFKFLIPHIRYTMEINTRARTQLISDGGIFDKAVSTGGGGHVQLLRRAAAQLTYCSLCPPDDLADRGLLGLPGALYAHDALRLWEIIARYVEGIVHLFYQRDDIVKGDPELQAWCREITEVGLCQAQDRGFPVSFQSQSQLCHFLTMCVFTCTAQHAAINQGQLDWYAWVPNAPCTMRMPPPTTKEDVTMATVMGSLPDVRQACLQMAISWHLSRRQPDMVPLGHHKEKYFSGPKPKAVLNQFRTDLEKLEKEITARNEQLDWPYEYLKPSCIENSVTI
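Purified human 12hLO at 150 nM in 25 mM Hepes, 0.01% Triton X-100, pH 7.0, preincubated 15 min at room temperature with compound. Reaction started with 40 uM arachidonic acid, 30 min at room temperature. Hydroperoxide measured by Fe-xylenol orange, 573/405 nm absorbance ratio.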
HT1080NT lethal – kills 2HG-producing HT-1080-NT fibrosarcoma cells | Potency, µM (doses to about 46.1 µM), most hits filed as cytotoxic | 360,000 tested, 1.6% active | AID 686970 | HT-1080-NT fibrosarcoma viability, CellTiter-Glo ATP luminescence, 48 h;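 also: NT is the 2HG producing partner of a matched IDH1 knockdown line; nearly all actives have a fitted effect of over 55% in size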
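Viability by CellTiter-Glo luminescence after 48 h compound exposure at 37C of HT-1080-NT cells (750/well, RPMI, 5% FBS). % activity scaled between DMSO wells and medium-only wells, then curve-fitted and categorized by curve class.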
Hits are given with their value; i = inactive; ? = inconclusive; nt = not tested or not shown; [ ] = remark or other dose. The sample as a whole holds a higher share of hits than the screen did. Unless noted, calls follow the shape of the dose curve; as a rule, active = well fitted curve in the direction sought with a large enough effect; inconclusive = small, poorly fitted or top-dose-only effect, or another doubt; inactive = no such curve, though single readings can be large; an effect the other way counts as inactive or inconclusive.

SMILES	HT1080 IDH1KD tx	IL1B secr inh	DT40 TDP1 CPT	TDP1 cell noCPT	12-LOX inh	HT1080NT lethal
CCOCCOC(C)C(=O)N(CC(=O)OCC)CC(C)C (stereo unspecified)	nt	nt	nt	nt	i	nt
CC(O)CNc1nc2c(c(=O)n(C)c(=O)n2C)n1Cc1ccc(F)cc1 (stereo unspecified)	nt	nt	nt	nt	i	nt
COc1ccc2c(c1)c(CN1CCCC(c3[nH]ccc3C(N)=O)C1)cn2C (stereo unspecified)	nt	nt	nt	nt	i	nt
O=C(NC1CC1)[C@@H]1C[C@H](Oc2ccccc2)CN1C(=O)C1(c2ccccc2)CC1	nt	nt	nt	nt	i	nt
CCOC(=O)c1cc(S(=O)(=O)N(C)CC(=O)Nc2cccc(Cl)c2C)cn1C	nt	nt	nt	nt	i	nt
Nc1nccc(-c2nn(-c3ccc(Cl)cc3)ccc2=O)n1	i	i	i	i	i	i
COC[C@@H]1CN(C(=O)c2c(C)noc2C)C[C@H]1c1ccncc1	nt	nt	nt	nt	i	nt
COc1ccc(C(CNC(=O)COc2ccccc2)N2CCCCC2)cc1 (stereo unspecified)	i	i	i	i	i	i
OC(CNCc1ccccc1)Cn1ccc2ccccc21 (stereo unspecified)	i	-50.1	i	i	?	i
CC1(C)C2CCC(CN=C(N)CSS(=O)(=O)O)C1C2 (stereo unspecified)	i	-58	?	?	i	i
CCc1nc2c(OCc3ccccc3)cccn2c1N(C)C(=O)C(C)C	i	i	?	?	i	i
CCOC(=O)N1CCC(NC(=O)C2CCN(C(=O)c3cc4oc(C)cc4n3Cc3c(F)cccc3Cl)CC2)CC1	i	i	?	14.6µM	i	i
CN(C)c1ccc(C(=O)Nc2cnc3ccccc3c2)cc1	nt	nt	nt	nt	40µM	nt
Cc1cc(-c2ccccc2)nc(N(C)NC(=O)c2c(F)cccc2F)c1S(C)(=O)=O	i	i	?	23µM	i	i
CCN(CC)C(=O)C1CCN(Cc2ccc(OCc3ccccc3)cc2)CC1	i	-57	i	i	i	i
CCCc1cc(=O)oc2c(C)c(O[C@@H]3O[C@H](CO)[C@@H](O)[C@H](O)[C@H]3O)ccc12	i	i	?	7.3µM	i	i
CS(=O)(=O)N1CCN(c2ccccc2NC(=O)c2ccc3c(c2)OCCO3)CC1	i	i	?	?	i	i
CN(C)C1=NC[C@H](Cc2ccccc2)N1CCC1CCCC1	i	i	20.6µM	?	i	i
CCOC(=O)c1[nH]c2c(c1C)C(=O)CC(c1ccc(F)cc1)C2 (stereo unspecified)	2.9µM	i	0.73µM	0.65µM	i	2.1µM
CCCn1c(=N)n(CC(O)c2ccc(C)cc2)c2ccccc21 (stereo unspecified)	i	?	?	23µM	i	i
COc1ccc(-c2cc(C(=O)NCC3CC3)c3c(C)nn(-c4ccccc4)c3n2)cc1	nt	nt	nt	nt	i[6.33 µM]	nt
Nc1sc(-c2ccccc2)cc1C(=O)NCCc1c[nH]c2ccccc12	?	i	16µM	15µM	i	?
O=[N+]([O-])c1ccc2c(c1)C(=NO)c1cc(F)ccc1-2	i	?	16µM	12µM	i	i
COc1cc(C)ccc1OCc1cc(C(=O)NC2CCOCC2)no1	i	i	i	i	?	i
COc1ccc(OC)c(NC(=O)CSc2nnc(-c3cccnc3)s2)c1	18µM	i	?	?	i	18µM
SMILES	HT1080 IDH1KD tx	IL1B secr inh	DT40 TDP1 CPT	TDP1 cell noCPT	12-LOX inh	HT1080NT lethal
CCOC(=O)C1=C(CC)Nc2ccccc2N=C1NC(=O)c1ccc(C)c(S(=O)(=O)N2CCOCC2)c1	i	i	16µM	?	i	i
COc1ccc(NC(=O)C2(C)Cc3c(-c4ccc5c(c4)OCO5)ccnc3O2)cc1OC (stereo unspecified)	?	i	?	?	?	i
COc1cc(-c2noc(CCC(=O)Nc3cccnc3)n2)cc(OC)c1OC	i	i	i	i	i	i
O=C(Nc1cccc2c1CCCC2)c1cc(C2CCCCN2C(=O)c2cccs2)on1 (stereo unspecified)	?	i	8.2µM	8.2µM	i	?
COCCNc1nc(NCc2ccc(C(C)C)cc2)c2sccc2n1	18.4µM	i	11.6µM	11.6µM	?	13µM
COCCNc1nc(NCc2cccc(OC)c2)c2sccc2n1	i	i	14.6µM	18.4µM	?	i
CCOC(=O)CNC(=O)CSc1cn(CC(=O)N2CCCC2)c2ccccc12	nt	nt	nt	nt	i	nt
CCOC(=O)N(C)c1c(CC)nc2c(OCc3ccc(F)cc3)cccn12	i	i	?	?	i	i
